Laboratory results from paper PMC4336329 (PLoS ONE, 2015).
Among all 310,000 compounds or so, about 14,000 (4.5%) showed an effect of 50% or more. Effects have a minus sign here. This excerpt belongs to a sample that is enriched for strong results.

The compounds below were run against human ether-à-go-go-related gene (hERG) potassium channel (human, UniProt Q12809) (assay: primary screen, population patch clamp on CHO cells stably expressing hERG; higher = less effect of the substance).
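Also: peak tail current of the secondary pulse compared with the same well before compound.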

Chain of human ether-à-go-go-related gene (hERG) potassium channel (Q12809 whole entry, looked up): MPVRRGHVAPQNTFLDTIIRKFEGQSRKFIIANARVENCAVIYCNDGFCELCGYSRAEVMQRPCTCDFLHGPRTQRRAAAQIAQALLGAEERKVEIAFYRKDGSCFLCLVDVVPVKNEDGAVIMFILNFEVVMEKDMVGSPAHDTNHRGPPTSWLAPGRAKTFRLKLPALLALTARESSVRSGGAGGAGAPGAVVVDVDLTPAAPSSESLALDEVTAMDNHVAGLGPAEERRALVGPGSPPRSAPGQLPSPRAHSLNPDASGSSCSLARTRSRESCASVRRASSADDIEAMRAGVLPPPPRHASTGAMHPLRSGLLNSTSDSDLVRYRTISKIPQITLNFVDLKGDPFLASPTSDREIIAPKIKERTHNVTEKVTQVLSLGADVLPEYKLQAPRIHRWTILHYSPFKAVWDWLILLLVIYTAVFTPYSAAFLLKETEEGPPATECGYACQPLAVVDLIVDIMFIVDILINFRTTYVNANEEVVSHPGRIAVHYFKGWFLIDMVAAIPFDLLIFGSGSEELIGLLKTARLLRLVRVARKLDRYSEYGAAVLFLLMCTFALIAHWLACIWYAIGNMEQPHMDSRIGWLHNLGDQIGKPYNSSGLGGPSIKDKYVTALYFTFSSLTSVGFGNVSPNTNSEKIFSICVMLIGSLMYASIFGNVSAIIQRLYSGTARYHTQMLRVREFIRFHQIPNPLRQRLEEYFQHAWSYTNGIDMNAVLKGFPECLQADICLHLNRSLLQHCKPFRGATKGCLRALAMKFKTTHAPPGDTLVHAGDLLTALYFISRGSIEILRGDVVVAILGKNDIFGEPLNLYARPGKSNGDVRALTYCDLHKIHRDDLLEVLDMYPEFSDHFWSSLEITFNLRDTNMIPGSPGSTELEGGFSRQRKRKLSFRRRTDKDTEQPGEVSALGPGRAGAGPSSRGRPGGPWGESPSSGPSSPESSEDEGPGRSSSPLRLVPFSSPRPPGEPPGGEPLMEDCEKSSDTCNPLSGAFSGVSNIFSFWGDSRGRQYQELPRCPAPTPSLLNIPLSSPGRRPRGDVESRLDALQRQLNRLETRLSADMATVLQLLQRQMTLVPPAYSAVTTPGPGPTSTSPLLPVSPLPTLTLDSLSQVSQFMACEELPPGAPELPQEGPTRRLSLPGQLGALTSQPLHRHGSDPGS

First: COc1ccccc1S(=O)(=O)Cc1ccc(C(=O)N2CCN(c3ccc(C)cc3)C(C)C2)o1 (centres unmarked)
Second: Cc1ccc(C2=NN(C(=O)c3cccs3)C(c3ccccc3O)C2)cc1 (centres unmarked)
The “hERG current change (%, negative = inhibition) at 10uM” value of the first is lower: -24.6% for the first, 34% for the second.

First: CCCNC(=O)c1oc2ccc3c(c2c1C)C=CC(C)(C)O3
Second: CCOc1ccc(NC(=O)COc2ccc3c(c2)OCO3)cc1
The “hERG current change (%, negative = inhibition) at 10uM” value of the first is lower: 0.704% for the first, 1.04% for the second.

Going from `CCOC(=O)c1cc2c(=O)n3ccccc3nc2n(CCOC)c1=NC(=O)c1c(-c2c(F)cccc2Cl)noc1C` to `CCOC(=O)c1cc2c(=O)n3ccccc3nc2n(CCOC)c1=NC(=O)c1ccncc1`, the “hERG current change (%, negative = inhibition) at 10uM” value falls from 2% to -51.3%.

Going from `CCOC(=O)c1cc2c(=O)n3ccccc3nc2n(CCOC)c1=NC(=O)C(C)(C)C` to `CCOC(=O)c1cc2c(=O)n3ccccc3nc2n(CCCOC)c1=NC(=O)C(C)(C)C`, the “hERG current change (%, negative = inhibition) at 10uM” value falls from -4.45% to -7.42%.

Going from `CCOC(=O)c1cc2c(=O)n3ccccc3nc2n(CCCOC)c1=NC(=O)c1ccncc1` to `CCOC(=O)c1cc2c(=O)n3ccccc3nc2n(CCCOC)c1=NC(C)=O`, the “hERG current change (%, negative = inhibition) at 10uM” value rises from -87.3% to -27.5%.

First: Cc1cccc(C(=O)Nc2ccc(C(=O)/C=C/c3cccs3)cc2)c1
Second: N#CCCn1cc(C(=O)Nc2ccc(C(=O)O)cc2)c(-c2cc3ccccc3o2)n1
The “hERG current change (%, negative = inhibition) at 10uM” value of the first is lower: 7.48% for the first, 10.7% for the second.

First: O=C(CSc1n[nH]c(=O)[nH]c1=O)N/N=C/c1ccccc1
Second: CC1(c2ccccc2)NC(=O)N(CC(=O)Nc2nc(-c3ccccn3)cs2)C1=O (centres unmarked)
The “hERG current change (%, negative = inhibition) at 10uM” value of the first is higher: 8.14% for the first, 0.219% for the second.

First: COc1ccc(-n2nc(C(=O)NCC(=O)NC(C)C)c3ccccc3c2=O)c(OC)c1
Second: COc1ccccc1C(=O)N/C(=C\c1ccc(Br)cc1)C(=O)NCC(=O)O
The “hERG current change (%, negative = inhibition) at 10uM” value of the first is higher: 11.3% for the first, 1.78% for the second.

Going from `COc1ccc(S(=O)(=O)n2nc(-c3cc(OC)c(OC)c(OC)c3)cc2N)cc1OC` to `COc1ccc(OC)c(NC(=O)C2CCCN(S(=O)(=O)c3c(C)noc3C)C2)c1` (centres unmarked), the “hERG current change (%, negative = inhibition) at 10uM” value falls from -2.63% to -16.8%.

First: CCc1ccc(OCC(=O)N/N=C\c2ccco2)c([N+](=O)[O-])c1
Second: Cc1ccc(OCC(=O)N/N=C\c2ccco2)c(C)c1
The “hERG current change (%, negative = inhibition) at 10uM” value of the first is lower: -67.4% for the first, -38% for the second.

First: COc1cc(/C=N/NC(=O)COc2ccccc2[N+](=O)[O-])ccc1OC(=O)c1ccco1
Second: CC(=O)N/C(=C\c1ccccc1)C(=O)OCc1ccc(C)cc1
The “hERG current change (%, negative = inhibition) at 10uM” value of the first is higher: -1.29% for the first, -19.9% for the second.

First: Cc1cc(-c2nnc(CSc3nnc(NC(=O)c4ccc(C(C)(C)C)cc4)s3)o2)ccc1[N+](=O)[O-]
Second: CC(C)(C)c1ccc(/C([O-])=C(/C(=S)NCc2ccco2)[n+]2ccccc2)cc1
The “hERG current change (%, negative = inhibition) at 10uM” value of the first is lower: 4.92% for the first, 6.63% for the second.

Compared with `CCN(CC)c1nc(N)c([N+](=O)[O-])c(NCCO)n1`, `CCOc1ccc(N(CC(=O)NCCCOC)S(C)(=O)=O)cc1` is lower in “hERG current change (%, negative = inhibition) at 10uM” value: 12.1% for the first, 4.53% for the second.

Compared with `O=C1[C@@H]2CSCN2C(=O)CN1CCc1cccc(F)c1`, `COc1ccccc1CN1CC(=O)N2CSC[C@H]2C1=O` is higher in “hERG current change (%, negative = inhibition) at 10uM” value: -20.9% for the first, 10.3% for the second.

Going from `O=C1C2CSCN2C(=O)CN1CCCN1CCN(C(c2ccccc2)c2ccccc2)CC1` (centres unmarked) to `O=C(CN1C(=O)NC2(CCc3ccccc32)C1=O)NCCc1ccccc1` (centres unmarked), the “hERG current change (%, negative = inhibition) at 10uM” value rises from -53.6% to -6.43%.

Going from `CCn1cc(C(=O)O)c(=O)c2cc(Br)ccc21` to `O=C(CNC(=O)c1ccccc1)OCc1cccc(Br)c1`, the “hERG current change (%, negative = inhibition) at 10uM” value rises from -46.7% to -17.8%.

Going from `Cc1ccc(/C=C2\SC(=S)N(c3cccnc3)C2=O)cc1` to `Cc1nc(=O)c(-c2ccccc2)c(C)n1-c1ccc(O)cc1`, the “hERG current change (%, negative = inhibition) at 10uM” value falls from 18.9% to 9.6%.

First: NC1=NC(=Nc2ccccc2)c2ccccc21
Second: NC1=NC(=Nc2ccc(Cl)cc2)c2ccccc21
The “hERG current change (%, negative = inhibition) at 10uM” value of the first is higher: 8.33% for the first, -3.81% for the second.

Going from `CC(C)c1ccc(N=C2N=C(N)c3ccccc32)cc1` to `O=S1(=O)N=C(N(CCO)/N=C/c2ccc(Cl)cc2)c2ccccc21`, the “hERG current change (%, negative = inhibition) at 10uM” value rises from -59.2% to 4.3%.

Going from `CCOC(=O)c1c(C)[nH]c(C)c1S(=O)(=O)N1CCOCC1` to `Cc1cc(C)cc(NC(=S)N2CCN(S(C)(=O)=O)CC2)c1`, the “hERG current change (%, negative = inhibition) at 10uM” value falls from 13.8% to 4.55%.

First: COc1ccc(S(=O)(=O)N2CCCN(CC(=O)Nc3ccc(OC)c(Cl)c3)CC2)cc1
Second: COc1ccc(S(=O)(=O)N2CCCN(CC(=O)Nc3ccc4c(c3)OCO4)CC2)cc1
The “hERG current change (%, negative = inhibition) at 10uM” value of the first is higher: -33.3% for the first, -61.5% for the second.

Going from `CCOc1ccc(NC(=O)CN2CCN(CC(=O)Nc3ccc4c(c3)OCO4)CC2)cc1` to `COc1ccc(NC(=O)CN2CCN(CC(=O)Nc3ccc4c(c3)OCO4)CC2)cc1`, the “hERG current change (%, negative = inhibition) at 10uM” value falls from -76.1% to -78.1%.

First: O=C(CN1CCOCC1)Nc1ccc2c(c1)OCO2
Second: COc1ccccc1N1CCN(CC(=O)Nc2ccc3c(c2)OCCO3)CC1
The “hERG current change (%, negative = inhibition) at 10uM” value of the first is higher: 17.3% for the first, -6.03% for the second.

First: COc1ccccc1NC(=O)CN1CCN(CC(=O)Nc2ccc3c(c2)OCO3)CC1
Second: COc1ccccc1NC(=O)CN1CCN(CC(=O)Nc2ccc3c(c2)OCCO3)CC1
The “hERG current change (%, negative = inhibition) at 10uM” value of the first is lower: -72% for the first, -34.4% for the second.

Going from `COc1ccc(OCC(=O)Nc2ccc3c(c2)OCO3)cc1` to `CCOc1ccc(OCCC(=O)Nc2ccc3c(c2)OCO3)cc1`, the “hERG current change (%, negative = inhibition) at 10uM” value rises from -0.489% to 10.2%.

Compared with `COc1ccc(S(=O)(=O)N2CCCN(CC(=O)Nc3ccc(NC(C)=O)cc3)CC2)cc1`, `COc1ccc(Nc2c3c(nc4ccc(C)cc24)CCC3)cc1.Cl` is lower in “hERG current change (%, negative = inhibition) at 10uM” value: 2.8% for the first, -78.3% for the second.

Compared with `COc1ccccc1NC(CC(=O)c1ccccc1)C(=O)OCC(=O)c1ccc(Br)cc1` (centres unmarked), `O=C(CNC(=O)/C(=C\c1ccccc1)NC(=O)c1ccc(Br)cc1)OCc1ccccc1` is lower in “hERG current change (%, negative = inhibition) at 10uM” value: -3.81% for the first, -69.1% for the second.

Compared with `CN(C)c1ccc(P(=O)(Nc2ccc([N+](=O)[O-])cc2)N2CCOCC2)c(NC(=O)c2cccs2)c1` (centres unmarked), `O=C(Nc1ccc(C(=O)O)cc1)/C(=C\c1ccccc1)NC(=O)c1ccc(Br)cc1` is lower in “hERG current change (%, negative = inhibition) at 10uM” value: 16.9% for the first, 7.33% for the second.

First: O=C(NCCCl)Nc1cccnc1Cl
Second: CC1(C(=O)NCCCN2CCOCC2)Oc2cccnc2NC1=O (centres unmarked)
The “hERG current change (%, negative = inhibition) at 10uM” value of the first is lower: 12.2% for the first, 13.2% for the second.

Compared with `COc1ccc(/C(C)=N\n2cnnc2)cc1`, `COc1ccc(Nc2ncnc3ccc(C)cc23)cc1` is lower in “hERG current change (%, negative = inhibition) at 10uM” value: 6.86% for the first, -3.17% for the second.

Going from `O=C(NC(Cc1ccccc1)C(=O)O)/C(=C\c1ccc(F)cc1)NC(=O)c1ccccc1` (centres unmarked) to `O=C(CNC(=O)/C(=C\c1ccc(F)cc1)NC(=O)c1ccccc1)OCc1ccccc1`, the “hERG current change (%, negative = inhibition) at 10uM” value falls from 11.1% to -80.7%.

Compared with `O=C(CNC(=O)c1ccc(Oc2ccccc2)cc1)OCc1ccc(Br)cc1`, `O=C(CNC(=O)/C(=C/c1ccccc1)NC(=O)c1ccc(Br)cc1)OCc1ccccc1` is lower in “hERG current change (%, negative = inhibition) at 10uM” value: -0.714% for the first, -64% for the second.

Compared with `Cc1ccc(/C=C(\NC(=O)c2ccccc2)C(=O)OCc2ccccc2)cc1`, `Cc1ccc(C(=O)N/C(=C\c2ccccc2)C(=O)OCc2ccccc2)cc1` is lower in “hERG current change (%, negative = inhibition) at 10uM” value: 10.3% for the first, -50.7% for the second.

First: CCOC(=O)CNC(=O)/C(=C\c1ccc(F)cc1)NC(=O)c1ccccc1
Second: O=C(CNC(=O)/C(=C\c1ccc(Br)cc1)NC(=O)c1ccccc1)OCc1ccccc1
The “hERG current change (%, negative = inhibition) at 10uM” value of the first is higher: -26.4% for the first, -59.9% for the second.

Going from `Cc1ccccc1NC(=S)Nc1ccc(Br)cc1` to `NC(=S)NNC(=O)/C(=C/c1ccc(Br)cc1)NC(=O)c1ccccc1`, the “hERG current change (%, negative = inhibition) at 10uM” value rises from -6.93% to 40%.

First: CS(=O)(=O)N(Cc1ccccc1)c1ccc(C(=O)Nc2ccccc2Sc2ccccc2)cc1
Second: Cc1cccc(C)c1NC(=O)CN(C)C(=O)c1ccccc1Sc1ccccc1C#N
The “hERG current change (%, negative = inhibition) at 10uM” value of the first is higher: 1.8% for the first, -4.76% for the second.

First: O=C(NC(=S)NCc1cccnc1)c1cc2ccccc2o1
Second: COc1ccc(NC(=O)c2cn(CCC#N)nc2-c2cc3ccccc3o2)cc1
The “hERG current change (%, negative = inhibition) at 10uM” value of the first is higher: 8.71% for the first, -0.308% for the second.

Compared with `CC(=O)c1ccc(O)c(CSC2=NCCS2)c1`, `Cc1ccc2nc3c(c(C(=O)O)c2c1)CCC3` is lower in “hERG current change (%, negative = inhibition) at 10uM” value: 19.8% for the first, 2.29% for the second.

First: COc1ccccc1NC(=O)Nc1nn(C)c2cccc(N(C)C)c12
Second: COc1cccc(-c2nn(Cc3ccccc3)cc2CO)c1
The “hERG current change (%, negative = inhibition) at 10uM” value of the first is higher: 11% for the first, 8.47% for the second.

Compared with `COC(=O)C1CCN(Cc2cn(Cc3ccccc3)nc2-c2cc3ccccc3o2)CC1`, `COC1CCN(Cc2cn(Cc3ccccc3)nc2-c2cc3ccccc3o2)CC1` is higher in “hERG current change (%, negative = inhibition) at 10uM” value: -75.9% for the first, -71.9% for the second.

First: COC(=O)C1CCN(C(=O)c2cc3ccccc3oc2=O)CC1
Second: COC(=O)C1CCN(Cc2nnc(-c3ccccc3)o2)CC1
The “hERG current change (%, negative = inhibition) at 10uM” value of the first is lower: -7.44% for the first, 16.1% for the second.

Compared with `COCCOC1CCN(Cc2cn(Cc3ccccc3)nc2-c2cc3ccccc3o2)CC1`, `COc1ccc2nc3c(c(-c4ccccc4)c2c1)CCC3` is higher in “hERG current change (%, negative = inhibition) at 10uM” value: -67% for the first, -5.34% for the second.

Going from `Cc1cccc(-c2nc(Nc3cccc(O)c3)c3ccccc3n2)c1` to `Cc1ccc(-c2nc(Nc3cccc(O)c3)c3ccccc3n2)cc1`, the “hERG current change (%, negative = inhibition) at 10uM” value falls from 21.8% to 11.9%.

Going from `Cc1ccc2nc3c(c(Nc4ccc(O)cc4)c2c1)CCC3.Cl` to `Cc1ccc2nc3c(c(Nc4cccc(O)c4)c2c1)CCC3.Cl`, the “hERG current change (%, negative = inhibition) at 10uM” value falls from -21.2% to -70%.

With `Cc1ccc2nc3c(c(Nc4ccccc4)c2c1)CCC3.Cl` the “hERG current change (%, negative = inhibition) at 10uM” value was -71.7%.
